# This is part of a sample that, as a whole, favours compounds with a hit. Of some 79,000 tested, about 15% had one in any assay. A number with no mark means an inactive call. Activity calls are given as the source filed them. Cut-off read from the data, not from the text of the source: active = growth inhibition above about 70%; inactive = the rest.
# Legend:
# [1] = NCI Yeast Anticancer Drug Screen. Data for the rad50 strain (AID 155);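 note: 0% = growth of vehicle-only cultures of the same strain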; settings: S. cerevisiae rad50 strain growth inhibition, stronger effect = higher value
# Method in brief: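 Vehicle-treated cultures provide the reference for the growth inhibition reported for compound-exposed, repair-deficient yeast.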
# [2] = NCI Yeast Anticancer Drug Screen. Data for the mec2-1 strain (AID 157); settings: S. cerevisiae mec2-1 strain, stronger effect = higher value
# Method in brief: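 Readout is yeast growth inhibition, normalised to vehicle-treated controls, in the mec2-1 strain exposed to compound.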
# [3] = NCI Yeast Anticancer Drug Screen. Data for the sgs1 mgt1 strain (AID 161);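 note: 0% = growth of cultures given vehicle only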; settings: S. cerevisiae sgs1 mgt1 strain, stronger effect = higher value
# Method in brief: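 Growth of a repair-deficient yeast mutant was monitored after compound treatment and expressed as inhibition relative to vehicle-treated cultures.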
# [4] = NCI Yeast Anticancer Drug Screen. Data for the cln2 rad14 strain (AID 165);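 note: 0% = growth equal to vehicle treated cultures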; settings: S. cerevisiae cln2 rad14 strain, stronger effect = higher value
# Method in brief: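 Relative to vehicle controls, growth inhibition of compound-treated cln2 rad14 yeast was recorded.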
# [5] = NCI Yeast Anticancer Drug Screen. Data for the bub3 strain (AID 167); settings: S. cerevisiae bub3 mutant strain, stronger effect = higher value
# Method in brief: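 Mutant yeast screening strain plus compound; vehicle-treated cultures serve as the 0% inhibition reference.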
# [6] = NCI Yeast Anticancer Drug Screen. Data for the mlh1 rad18 strain (AID 175); settings: S. cerevisiae mlh1 rad18 strain growth inhibition, stronger effect = higher value
# Method in brief: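 Test agents were incubated with a yeast strain of defined genotype (DNA damage repair defect). Inhibition of growth was derived by comparison with vehicle-exposed cultures.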
# [7] = at 5.0 µM (retest, dose inferred, filed as 0.5)
# [8] = at 50.0 µM (retest, dose inferred, filed as 5.0)
SMILES,"growth inhibition [1, 7]","growth inhibition [1, 8]",growth inhibition ([1]; at 50.0 µM),"growth inhibition [2, 7]","growth inhibition [2, 8]",growth inhibition ([2]; at 50.0 µM),"growth inhibition [3, 7]","growth inhibition [3, 8]",growth inhibition ([3]; at 50.0 µM),"growth inhibition [4, 7]","growth inhibition [4, 8]",growth inhibition ([4]; at 50.0 µM),"growth inhibition [5, 7]","growth inhibition [5, 8]",growth inhibition ([5]; at 50.0 µM),"growth inhibition [6, 7]","growth inhibition [6, 8]",growth inhibition ([6]; at 50.0 µM)
CC(=O)Nc1ccc2c(c1)C(=O)c1cccc(F)c1-2,6%,93% (active),90% (active),-2%,54%,25.8%,-4%,69%,51.2%,-2%,38%,12%,1%,17%,12.2%,3%,82% (active),45.9%
Cc1cc2nc(CC(=O)c3ccncc3)c(CC(=O)c3ccncc3)nc2cc1C,6%,75% (active),78% (active),9%,60%,53.9%,10%,59%,65.5%,25%,84% (active),75.2% (active),31%,89% (active),61.1%,12%,59%,66.5%
CCN(CC)CC(C)(C)C(=O)/C=C/c1ccc(Cl)c(Cl)c1,6%,98% (active),97.9% (active),9%,98% (active),99.2% (active),18%,94% (active),98% (active),4%,97% (active),89.2% (active),1%,98% (active),98.8% (active),8%,97% (active),99% (active)

# From PubChem BioAssay (NCI)
